Most compounds without a hit are left out; they make up all but 3% or so of the library.
TSG101-PTAP inh: qHTS Assay for Iinhibitors of HIV-1 Budding by Blocking the Interaction of PTAP/TSG101 | 340,000 tested, under 10 active | Fluorescence polarization, FITC-PTAP peptide / Tsg101 binding | Tumor susceptibility gene 101 protein (Homo sapiens), Q99816 | Potency, µM (series often up to 115 µM), usual class: inhibitors | AID 493005, 2010; active means well fitted inhibition curve with a large enough effect in the main read-out, with a control signal flat, not every such curve was filed as active; inconclusive means small, poorly fitted or top-dose-only effect, or effect the other way, or a change in a side signal; inactive means no such curve, though single readings can be large or run the other way
Target sequence (Q99816 whole entry, looked up): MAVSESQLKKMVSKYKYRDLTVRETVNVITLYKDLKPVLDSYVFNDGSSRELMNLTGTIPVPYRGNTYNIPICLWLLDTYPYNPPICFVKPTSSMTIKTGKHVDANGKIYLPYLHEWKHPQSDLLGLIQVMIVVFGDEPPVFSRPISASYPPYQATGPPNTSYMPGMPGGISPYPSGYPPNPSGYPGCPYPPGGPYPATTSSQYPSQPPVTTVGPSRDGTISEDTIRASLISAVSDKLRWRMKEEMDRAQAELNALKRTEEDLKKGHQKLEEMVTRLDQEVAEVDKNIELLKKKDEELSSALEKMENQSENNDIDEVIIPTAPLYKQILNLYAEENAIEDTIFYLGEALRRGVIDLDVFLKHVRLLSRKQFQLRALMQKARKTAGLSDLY
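Fluorescence polarization binding of Tsg101 binding domain (10 uM final) to FITC-labeled PTAP peptide (50 nM final) in HEPES pH 7.5 buffer with NaCl, Tween 20, EDTA, TCEP. Compounds added before peptide; binding 20 min at RT.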
KAT2A inh: qHTS Assay for Inhibitors of GCN5L2. GCN5L2 HAT assay, ThioGlo1 CoA-SH fluorescence. Histone acetyltransferase KAT2A (Homo sapiens), Q92830. Potency, µM (doses to about 58.9 µM), hits mostly inhibitors. 390,000 tested, 0.21% active
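ThioGlo1-coupled HAT assay: 20nM GCN5L2, 70uM acetyl-CoA, 75uM H3(1-25) peptide, pH 7.5. Fluorescence read at 340/540nm at start and after 20 min at room temperature.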
USP1 inh: Inhibitors of USP1/UAF1: Primary Screen; Potency, µM (top dose mostly 57.1 µM), actives largely listed as inhibitors; AID 743255, 2014; 390,000 tested, 0.23% active; Ubiquitin carboxyl-terminal hydrolase 1 (Homo sapiens), O94782; recombinant USP1/UAF1, Ub-Rhodamine cleavage fluorescence; further: nearly all actives have a fitted effect of over 60% in size
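1 nM enzyme complex + cpd, 15 min RT; start with Ub-Rho 150nM final; kinetic fluorescence ex 480/em 540, 6 reads q60 s. Buffer 50mM HEPES pH 7.8, 0.5mM EDTA, 0.1 mg/ml BSA, 1mM TCEP, 0.01% Tween-20.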
VDR inhibitor: Inhibitors of the vitamin D receptor (VDR): qHTS. Vitamin D3 receptor (Homo sapiens), P11473. VDR-SRC2-3 peptide fluorescence polarization, 2 h. Potency, µM, actives largely listed as inhibitors. 400,000 tested, 0.93% active. AID 504847, 2011
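Two reagent solutions held at 4 deg C in the dark were dispensed, compounds pinned at 23 nl, and the mixture incubated 2 h at room temperature. Read-out: fluorescence polarization of VDR–SRC2-3 peptide binding.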
PLK1 PBD inh: qHTS for Inhibitors of PLK1-PDB (polo-like kinase 1 - polo-box domain): Primary Screen. Plk1 PBD binding of FITC phosphopeptide, fluorescence polarization. Potency, µM, most hits filed as inhibitors. 360,000 tested, 2.8% active. AID 720504, 2013; further: series mostly up to about 57 µM; nearly all actives have a fitted effect of over 65% in size
Of the large screens only hits and unclear results are named; the others gave an inactive call; ! = not confirmed by another sample. Unless noted, the call rests on the fitted dose curve; in most records, active means well fitted curve in the direction sought with a large enough effect; inconclusive means small, poorly fitted or top-dose-only effect, or another doubt; inactive means no such curve, though single readings can be large; an effect the other way counts as inactive or inconclusive.

COCCNc1nnc(SCC(=O)NC(=O)c2ccc(Cl)cc2)s1	none
Cc1c(C(=O)N2CCOCC2)c(S(=O)(=O)Nc2ccc(Br)cc2F)c(C)n1C	VDR inhibitor inconclusive, PLK1 PBD inh 27µM
CCOc1cc(C(N)=O)cc(Cl)c1OCC	PLK1 PBD inh 21µM
O=C(Nc1cccc(-n2cccn2)c1)C1CCCN(Cc2cc3ccccc3[nH]2)C1 (stereo unspecified)	KAT2A inh inconclusive, VDR inhibitor inconclusive, PLK1 PBD inh 21µM
COc1ccc(NC(=O)CSc2nnc(NC(=O)c3ccccc3C(=O)O)s2)cc1	PLK1 PBD inh 17µM
CCC(=O)Nc1sc(Cc2ccccc2)c(C)c1C(N)=O	PLK1 PBD inh 27µM
COc1ccccc1NC(=O)CCC(=O)Nc1cc(OC)c(NC(=O)c2cccs2)cc1OC	VDR inhibitor inconclusive, PLK1 PBD inh 27µM
O=C(c1[nH]c2ccccc2c1Sc1ccc(Cl)cc1)N1CCCCC1	none (no result: TSG101-PTAP inh, PLK1 PBD inh)
CCOc1ccc(C2C(C(=O)Nc3ccccc3)=C(C)Nc3nc(-c4ccccc4)nn32)cc1OC (stereo unspecified)	none (no result: TSG101-PTAP inh, PLK1 PBD inh)
CCOC(=O)C1CCCN(c2ccc(NC(=O)c3snc4c(=O)[nH]c(C)nc34)cc2)C1 (stereo unspecified)	KAT2A inh 2.5µM
O=C(/C=C/c1ccc(F)cc1)Nc1cc(S(=O)(=O)N2CCOCC2)ccc1N1CCCC1	none
COc1ccc(/C=C(\C#N)C(=O)NCCc2ccccc2)cc1OCc1ccccc1	none
O=C(Oc1ccc2c3c(c(=O)oc2c1)CCCC3)c1ccco1	KAT2A inh inconclusive, PLK1 PBD inh 24µM
c1csc(C2=Nn3c(nnc3-c3ccncc3)SC2)c1	PLK1 PBD inh 27µM
C=CCc1cc(/C=C/c2nc(O)c([N+](=O)[O-])c(=O)[nH]2)cc(OC)c1O	VDR inhibitor 79.4µM
COc1cccc(-c2nc(SCC(=O)Nc3nc(-c4ccccc4)c(C)s3)[nH]c(=O)c2C#N)c1	KAT2A inh inconclusive, PLK1 PBD inh 21µM
O=C(O)c1ccccc1Sc1ccccc1S(=O)(=O)NC1CCCCC1	none
COCCN(CCOC)Cc1c(O)ccc2c1O/C(=C\c1ccc(C)o1)C2=O	TSG101-PTAP inh inconclusive, USP1 inh 32µM
Cc1c(C(=O)N2CCCCC2)c(S(=O)(=O)Nc2cccc(Br)c2)c(C)n1C	none
CC(=O)Nc1ccc(S(=O)(=O)N[C@@H](C)C(=O)N2CCN(c3ccccn3)CC2)cc1	VDR inhibitor inconclusive, PLK1 PBD inh 12µM (no result: KAT2A inh)
COc1cc2c(cc1OC)C(COc1ccccc1OC)N(C(=O)C(C)(C)C)CC2 (stereo unspecified)	PLK1 PBD inh 30µM
CCOc1ccc(C(=O)NC2CCCCCCC2)cc1	none (no result: KAT2A inh)
COCc1nnc(NC(=O)CSCc2ccccc2)s1	PLK1 PBD inh 21µM
O=C1CCCCN1CCC(=O)N1CCCC(Nc2ccc(F)c(F)c2)C1 (stereo unspecified)	none
COc1ccc2c(c1)c1c(c(=O)n(-c3ccccc3C)c(=O)n1Cc1cccc(C(F)(F)F)c1)n2C	USP1 inh inconclusive (no result: TSG101-PTAP inh, PLK1 PBD inh)
Cc1ccc(NS(=O)(=O)c2ccccc2)c(C)c1	none (no result: TSG101-PTAP inh, KAT2A inh, USP1 inh, PLK1 PBD inh)
COc1cc(OC)c(NC(=O)CN(C)S(=O)(=O)c2ccc3[nH]c(=O)oc3c2)cc1Cl	none
Cc1onc(-c2ccccc2)c1C(=O)NC(=S)Nc1sc2c(c1C#N)CCC(C)C2 (stereo unspecified)	VDR inhibitor inconclusive, PLK1 PBD inh 9.5µM
CC(=O)NC(=S)NNC(=O)COc1ccc(Br)cc1	PLK1 PBD inh 27µM
Cc1cc(C(=O)Nc2sc3c(c2C#N)CCC(C)C3)no1 (stereo unspecified)	none
CCn1c(/C=C/c2c[nH]c3ccccc23)nc2ccccc2c1=O	PLK1 PBD inh 21.2µM
CCOc1cccc(C(=O)NC(=S)Nc2ccc(Cl)cc2C(=O)O)c1	VDR inhibitor inconclusive, PLK1 PBD inh 5.3µM
